Results filed as inconclusive are left out. Active and inactive are the calls of the source. The call rests on the fitted dose curve. Starred links: 1 amine or outer side, 2 acyl side, 3 side chain; linkers in the order of their positions; H or OH if unused. Positions of bridges follow the written chain, without caps; N, C: chain ends. Non-standard residues stand in square brackets, D forms with d. Residues, ends and D or L forms follow the SMILES beside them. Chains are numbered I, II in the order given. Actinocin(9to1) = Cc1c2oc3c(C)ccc(C(=O)[*:1])c3nc-2c(C(=O)[*:2])c(N)c1=O; NMeV = CN[C@H](C(=O)O)C(C)C; Sar = CNCC(=O)O
Legend:
[1] = target: Acetylcholinesterase (Homo sapiens) (UniProt P22303); experiment: Acetylcholinesterase (AChE) small molecule antagonists: colormetric cell-based qHTS assay (AID 1347395); further: nearly all actives have a fitted effect of over 30% in size
Summary of the method: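 After overnight attachment at 37 C, SH-SY5Y cells get 30 min compound exposure; detection cocktail (acetylthiocholine, DTNB) then incubates 90 min at 37 C, and absorbance reflects AChE-generated thiocholine.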

[2] = target: Acetylcholinesterase (Homo sapiens) (UniProt P22303); experiment: Acetylcholinesterase (AChE) small molecule antagonists: enzyme-based qHTS assay (AID 1347397); conditions: Potency: AChE enzyme activity inhibition; outcome: AChE enzyme activity inhibition; further: nearly all actives have a fitted effect of over 55% in size
Summary of the method: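 First, recombinant human AChE (50 mU/mL as dispensed) received test compound or DMSO. Second, plates stood 30 min at room temperature. Third, DTNB and acetylthiocholine were added, followed by 10 min at room temperature and colorimetric detection.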

[3] = target: Acetylcholinesterase (Homo sapiens) (UniProt P22303); experiment: Acetylcholinesterase (AChE) small molecule antagonists: fluorescence cell-based qHTS assay (AID 1347398); conditions: Potency: AChE activity; outcome: AChE activity; further: nearly all actives have a fitted effect of over 50% in size
Summary of the method: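 Homogeneous quantitative HTS format. SH-SY5Y cells seeded at 2,000 per well settle overnight at 37 C. Compound pretreatment runs 30 min (37 C, 5% CO2); substrate/probe mix then reacts 40 min at RT before reading 490/520 nm.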

[4] = target: Acetylcholinesterase (Homo sapiens) (UniProt P22303); experiment: Acetylcholinesterase (AChE) small molecule antagonists: enzyme-based qHTS assay with human liver microsomes (AID 1347399); conditions: Potency: qHTS inhibition; outcome: qHTS inhibition; further: nearly all actives have a fitted effect of over 60% in size
Summary of the method: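 Recombinant human AChE (50 mU/mL in the enzyme mix) and human liver microsomes (0.25 mg/mL final) were preincubated with compound and NADPH (0.25 mg/mL final) for 30 min at 37 C. Acetylthiocholine/DTNB was then added; thiocholine was read colorimetrically after 10 min at room temperature.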
On the % scale 0 is the no-effect control and ±100 the full control effect.

Sequence of Acetylcholinesterase (Homo sapiens) (P22303 whole entry, looked up): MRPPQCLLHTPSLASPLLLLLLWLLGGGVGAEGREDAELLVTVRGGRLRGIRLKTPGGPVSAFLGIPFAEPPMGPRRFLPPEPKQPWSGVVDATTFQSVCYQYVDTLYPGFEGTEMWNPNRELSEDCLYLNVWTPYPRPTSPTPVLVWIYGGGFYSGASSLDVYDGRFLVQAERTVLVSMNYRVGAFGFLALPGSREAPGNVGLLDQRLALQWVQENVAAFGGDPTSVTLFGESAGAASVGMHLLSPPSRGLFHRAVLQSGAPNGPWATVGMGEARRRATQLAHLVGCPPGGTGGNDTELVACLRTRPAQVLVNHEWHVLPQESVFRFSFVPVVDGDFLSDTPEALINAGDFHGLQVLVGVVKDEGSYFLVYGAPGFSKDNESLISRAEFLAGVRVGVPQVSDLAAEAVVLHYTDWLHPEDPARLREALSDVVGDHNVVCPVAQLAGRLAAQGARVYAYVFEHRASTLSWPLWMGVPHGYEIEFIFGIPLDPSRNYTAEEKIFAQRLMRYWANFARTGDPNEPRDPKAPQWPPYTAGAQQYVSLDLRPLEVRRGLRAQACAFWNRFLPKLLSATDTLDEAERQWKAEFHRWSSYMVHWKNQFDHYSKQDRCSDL

C=CCOC(=O)c1ccc(C(=O)OCC=C)c(C(=O)OCC=C)c1
inactive: Potency [1] | Potency [2] | Potency [3] | Potency [4]

O=C(c1ccccc1)c1ccc2n1CCC2C(=O)O (stereo not given)
inactive: Potency [1] | Potency [2] | Potency [3] | Potency [4]

C[Si](NC1CCCCC1)(NC1CCCCC1)NC1CCCCC1
inactive: Potency [1] | Potency [2] | Potency [3] | Potency [4]

OCCN1CCNCC1
inactive: Potency [1] | Potency [2] | Potency [3] | Potency [4]

NC(=O)c1cnccn1
inactive: Potency [1] | Potency [2] | Potency [3] | Potency [4]

CCCCCCCCCCCC[N+](C)(C)CCCS(=O)(=O)[O-]
inactive: Potency [1] | Potency [2] | Potency [3] | Potency [4]

Cc1c2oc3c(C)ccc(C(=O)N[C@@H]4C(=O)N[C@H](C(C)C)C(=O)N5CCC[C@H]5C(=O)N(C)CC(=O)N(C)[C@@H](C(C)C)C(=O)O[C@@H]4C)c3nc-2c(C(=O)N[C@@H]2C(=O)N[C@H](C(C)C)C(=O)N3CCC[C@H]3C(=O)N(C)CC(=O)N(C)[C@@H](C(C)C)C(=O)O[C@@H]2C)c(N)c1=O (I: T[dV]P[Sar][NMeV] / II: T[dV]P[Sar][NMeV]; ester I:1-I:C, II:1-II:C; linker I:N-II:N via Actinocin(9to1))
inactive: Potency [1] | Potency [2] | Potency [3] | Potency [4]

CCc1cc(Cl)c(OC)c(C(=O)NC[C@@H]2CCCN2CC)c1O
inactive: Potency [1] | Potency [2] | Potency [3] | Potency [4]

CCCCC(CC)CN1CN(CC(CC)CCCC)CC(C)(N)C1 (stereo not given)
inactive: Potency [1] | Potency [2] | Potency [3] | Potency [4]

NS(=O)(=O)c1cc(C(=O)O)cc(N2CCCC2)c1Oc1ccccc1
inactive: Potency [1] | Potency [2] | Potency [3] | Potency [4]

O=C(OCc1ccccc1)c1ccccc1O
inactive: Potency [1] | Potency [2] | Potency [3] | Potency [4]

CC(=O)OCCC(C)C
inactive: Potency [1] | Potency [2] | Potency [3] | Potency [4]

CCOC(=O)c1cccc(N)c1
inactive: outcome [1] | outcome [2] | outcome [3] | outcome [4]

CC1(C)[C@@H]2CC[C@@]1(C)C(=O)C2
inactive: Potency [1] | Potency [2] | Potency [3] | Potency [4]

C=C(C)C(=O)OCC(O)CO (stereo not given)
inactive: Potency [1] | Potency [2] | Potency [3] | Potency [4]

O=Cc1ccccc1S(=O)(=O)O
inactive: Potency [1] | Potency [2] | Potency [3] | Potency [4]

C=CCSSCCC
inactive: Potency [1] | Potency [2] | Potency [3] | Potency [4]

COc1cc(C)c(Cc2cnc(N)nc2N)cc1OC
inactive: Potency [1] | Potency [2] | Potency [3] | Potency [4]

CCCCCCCCCOCC1CO1 (stereo not given)
inactive: Potency [1] | Potency [2] | Potency [3] | Potency [4]

CSc1cnc(C)cn1
inactive: Potency [1] | Potency [2] | Potency [3] | Potency [4]

O=C1OC(=O)c2cc(-c3ccc4c(c3)C(=O)OC4=O)ccc21
inactive: Potency [1] | Potency [2] | Potency [3] | Potency [4]

CC(=O)c1ccc(S(=O)(=O)NC(=O)NC2CCCCC2)cc1
inactive: Potency [1] | Potency [2] | Potency [3] | Potency [4]

O=c1[nH]cccc1O
inactive: Potency [1] | Potency [2] | Potency [3] | Potency [4]

CCCCCCCCCCCC(=O)Cl
inactive: Potency [1] | Potency [2] | Potency [3] | Potency [4]

CCCC(=O)OC
inactive: Potency [1] | Potency [2] | Potency [3] | Potency [4]

COC(=O)c1ccc([N+](=O)[O-])cc1
inactive: Potency [1] | Potency [2] | Potency [3] | Potency [4]

COC(=O)CCCCC(CCSS/C(CCO)=C(\C)N(C=O)Cc1cnc(C)nc1N)SC(C)=O (stereo not given)
inactive: Potency [1] | Potency [2] | Potency [3] | Potency [4]

CC1=C(C=O)C(C)(C)CCC1
inactive: Potency [1] | Potency [2] | Potency [3] | Potency [4]

Nc1cc(S(=O)(=O)O)ccc1O
inactive: Potency [1] | Potency [2] | Potency [3] | Potency [4]

O=C(O)CN(CCN(CC(=O)O)CC(=O)O)CCN(CC(=O)O)CC(=O)O
inactive: activity, negative = inhibition [1] 0.969% [at 23.6 µM] | activity change, negative = inhibition [2] 0.748% [at 23.6 µM] | activity change, negative = inhibition [3] 7.05% [at 23.8 µM] | activity change, negative = inhibition [4] 0% [at 23.6 µM]

CC(C)CCOCCC(C)C
inactive: Potency [1] | Potency [2] | Potency [3] | Potency [4]

C[C@@H]1C[C@H]2[C@@H]3CCC4=CC(=O)C=C[C@]4(C)[C@@]3(F)[C@@H](O)C[C@]2(C)[C@@]1(O)C(=O)COC(=O)c1ccncc1
inactive: Potency [1] | Potency [2] | Potency [3] | Potency [4]

Oc1ccc(OCc2ccccc2)cc1
inactive: Potency [1] | Potency [2] | Potency [3] | Potency [4]

C=CC(C)(CCC=C(C)C)OC(C)=O (stereo not given)
inactive: Potency [1] | Potency [2] | Potency [3] | Potency [4]

NCCS(=O)(=O)O
inactive: Potency [1] | Potency [2] | Potency [3] | Potency [4]

O=C(O)c1ccc2cc(C(=O)O)ccc2c1
inactive: Potency [1] | Potency [2] | Potency [3] | Potency [4]

CCCCCCCCSCC
inactive: Potency [1] | Potency [2] | Potency [3] | Potency [4]

OC[C@H]1O[C@@H](Oc2ccc(O)cc2)[C@H](O)[C@@H](O)[C@@H]1O
inactive: Potency [1] | Potency [2] | Potency [3] | Potency [4]

O=C=Nc1ccc(Cl)c(Cl)c1
inactive: Potency [1] | Potency [2] | Potency [3] | Potency [4]

O=Cc1ccc([N+](=O)[O-])cc1
inactive: Potency [1] | Potency [2] | Potency [3] | Potency [4]

CCCCCCCCC/C=C/CC1CC(=O)OC1=O (stereo not given)
inactive: Potency [1] | Potency [2] | Potency [3] | Potency [4]

COc1cc(OC)nc(O[C@H](C(=O)O)C(OC)(c2ccccc2)c2ccccc2)n1
inactive: Potency [1] | Potency [2] | Potency [3] | Potency [4]

O=Cc1ccc(C(=O)O)cc1
inactive: Potency [1] | Potency [2] | Potency [3] | Potency [4]

C[N+]1(CC2COC(c3ccccc3)(C3CCCCC3)O2)CCCCC1 (stereo not given)
inactive: Potency [1] | Potency [2] | Potency [3] | Potency [4]

NC(=O)c1cccc([N+](=O)[O-])c1
inactive: Potency [1] | Potency [2] | Potency [3] | Potency [4]

Cl[Si](Cl)(c1ccccc1)c1ccccc1
inactive: Potency [1] | Potency [2] | Potency [3] | Potency [4]

Nc1ccn([C@H]2CC[C@@H](CO)O2)c(=O)n1
inactive: Potency [1] | Potency [2] | Potency [3] | Potency [4]

CCCCN(CCCC)CCCC
inactive: Potency [1] | Potency [2] | Potency [3] | Potency [4]

C=C(C)C(=O)OCCOCCOCCOCCOC(=O)C(=C)C
inactive: Potency [1] | Potency [2] | Potency [3] | Potency [4]

COc1ccccc1C=O
inactive: Potency [1] | Potency [2] | Potency [3] | Potency [4]

NC(=O)NC1NC(=O)NC1=O (stereo not given)
inactive: Potency [1] | Potency [2] | Potency [3] | Potency [4]

CC[N+](CC)(CC(=O)Nc1c(C)cccc1C)Cc1ccccc1
inactive: Potency [1] | Potency [2] | Potency [3] | Potency [4]

COc1ccc([N+](=O)[O-])cc1N
inactive: Potency [1] | Potency [2] | Potency [3] | Potency [4]

O=C(O)c1ccc(Cl)cc1Cl
inactive: Potency [1] | Potency [2] | Potency [3] | Potency [4]

CCCNC(C)C(=O)Nc1ccccc1C (stereo not given)
inactive: Potency [1] | Potency [2] | Potency [3] | Potency [4]

CCOCCOCCOCCO
inactive: Potency [1] | Potency [2] | Potency [3] | Potency [4]

O=c1[nH]c(=O)n([C@H]2C[C@H](O)[C@@H](CO)O2)cc1C(F)(F)F
inactive: Potency [1] | Potency [2] | Potency [3] | Potency [4]

CN=C(NC#N)Nc1ccc(C2=NNC(=O)CC2C)cc1 (stereo not given)
inactive: Potency [1] | Potency [2] | Potency [3] | Potency [4]

CCCCC1C(=O)N(c2ccccc2)N(c2ccccc2)C1=O
inactive: Potency [1] | Potency [2] | Potency [3] | Potency [4]

CCN[C@H]1C[C@H](C)S(=O)(=O)c2sc(S(N)(=O)=O)cc21
inactive: Potency [1] | Potency [2] | Potency [3] | Potency [4]

From PubChem BioAssay (Tox21)
